# Source: PubChem BioAssay AID651551 (Sanford-Burnham Center for Chemical Genomics, 2012)
# Target: PEG-3 (UniProt Q6IN02)
# Test: GAPDH versus PEG-3 reporter suppression – cell-based, luminescence, counter-screen for PEG-3 promoter inhibitor project, SAR follow-up (AID 651551)
# Details: HeLa PEG-Prom / GAPDH luciferase reporter, 6 or 24 h, run 1, 6 h; at 99 µM (top of the series)
row,SMILES,inhibition % (higher = more inhibition) [%]
1,COc1ccc(Cl)cc1Nc1nc(-c2sc(NC(=O)c3ccccc3)nc2C)cs1,49.3
2,CCCn1nc(C(=O)Nc2nc(-c3ccccn3)cs2)c2ccccc2c1=O,25.9
3,COc1ccc(-n2nc(C(=O)NCC(=O)Nc3cccc(OC)c3)c3ccccc3c2=O)cc1,-7.42
4,O=C(Nc1nccs1)c1nn(-c2ccccc2)c(=O)c2ccccc12,37.4
5,COc1ccc(-n2nc(C(=O)NCC(=O)Nc3cc(OC)c(OC)c(OC)c3)c3ccccc3c2=O)cc1OC,6.02
6,Cc1cc(NC(=O)c2ccccc2)n(-c2nc3ccccc3[nH]2)n1,14.9
7,CCn1cc(C(=O)NCc2ccco2)c(=O)c2cc(S(=O)(=O)N3CCCC3)ccc21,19.5
8,CCCn1nc(C(=O)Nc2nc(-c3ccncc3)cs2)c2ccccc2c1=O,19.5
9,Cc1nc(NC(=O)c2ccccc2)sc1-c1csc(Nc2ccccc2)n1,23.9
10,Cc1nc(NC(=O)c2ccccc2)sc1-c1csc(Nc2ccccc2Cl)n1,-1.45
11,Cc1cc(NC(=O)c2ccccc2C)n(-c2nc3ccccc3[nH]2)n1,32.8
12,O=C(Nc1nc2ccccc2s1)c1nn(-c2ccccc2)c(=O)c2ccccc12,-4.43
13,O=C(Nc1nc(-c2ccccc2)cs1)c1nn(-c2ccccc2)c(=O)c2ccccc12,-1.45
14,CCn1nc(C(=O)Nc2nc(-c3ccccn3)cs2)c2ccccc2c1=O,26.9
15,CCCn1nc(C(=O)Nc2nc3ccccc3s2)c2ccccc2c1=O,38.9
16,Cc1nc(NC(=O)c2ccccc2)sc1-c1csc(Nc2cccc(Cl)c2C)n1,37.4
17,Cc1ccc(Cl)cc1Nc1nc(-c2sc(NC(=O)c3ccco3)nc2C)cs1,57.5
18,COc1ccccc1Nc1nc(-c2sc(NC(=O)c3ccco3)nc2C)cs1,12
19,COc1ccc(-n2nc(C(=O)NCC(=O)Nc3ccc(OC)c(OC)c3)c3ccccc3c2=O)cc1,23.9
20,Cc1cc(NC(=O)c2ccccc2)n(-c2nc3ccccc3n2C)n1,48.1
21,COCCCNC(=O)c1ccc(Cn2c(=O)c3ccccc3n(Cc3ccccc3C#N)c2=O)cc1,43.4
22,Cc1cc(NC(=O)c2ccccc2C(F)(F)F)n(-c2nc3ccccc3[nH]2)n1,92.7
23,Cc1cc(NC(=O)c2cccc(C)c2C)n(-c2nc3ccccc3[nH]2)n1,20.4
